The panel holds about 83,000 compounds, 20% with a hit somewhere; the sample as a whole holds those more often.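 A percent growth of 40 corresponds to 60% growth inhibition; 0 means no net growth; -100 means all cells died. Active threshold: below 10.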 Values without a mark were called inactive. Calls of active or inactive are those of the source.
system: T-47D breast; test: NCI-60 one-dose screen, 48 h (100 = growth as untreated, 0 = no growth, -100 = all killed); details: 10 µM unless noted

Structure (SMILES) | growth
CC(C)(C)c1cc(C=O)cc(C(C)(C)C)c1O | 110%
COc1ccc(OC)c(CCn2cncc2-c2c[nH]c3ccccc23)c1 | 45.8%
COCCCN1CC(O)=C(c2nc(-c3ccc(C)cc3)cs2)C1=N | 97.5%
O=C(CCN1CCCC1)Nc1ccc2c(Nc3ccc(Br)cc3)c3ccccc3nc2c1 | 13.6%
O=C(Cn1c[n+](CC(=O)c2ccc(-c3ccccc3)cc2)c2ccccc21)Nc1cccc2cccnc12 | 10.8%
CCN1Cc2nc3sc(C)c(C)c3c(=O)n2C=C1C | 37.1%
Cc1ccc(-n2c3c(c(-c4ccccc4)c2-c2ccccc2)C2=NCCN2C=N3)cc1 | 72.7%
CCCCC[n+]1ccc(SCC(=O)N(C)c2ccc(Oc3ccccc3)cc2)c2ccccc21 | 68.5%
COc1cc(OC)cc(C(=O)C[n+]2cccc3cc[nH]c32)c1 | 100%
CCOC(=O)[C@@H]1CCCN(S(=O)(=O)c2ccc(S(=O)(=O)N(CC)CC)c(F)c2)C1 | 53.3%
Cn1ccc2c1CC1CN(Cc3ccco3)C(=O)C1C2C(=O)O (stereo not drawn) | 98.7%
O=C(NO)c1ccc(-n2nc(-c3ccccc3)c3ccccc32)cc1 | 37.3%
COc1ccc(CC(C)=C(c2ccc(OCCN3CCCCCC3)cc2)c2ccc(OCCN3CCCCCC3)cc2)cc1 | -73.3% (active)
Nc1n[nH]c2cccc(C#Cc3cccc(C(=O)Nc4cccc(C(F)(F)F)c4)c3)c12 | 46.9%
Cc1ccc(C(=O)/C(=C/c2ccc([N+](=O)[O-])cc2)SCc2ccc(Cl)cc2)cc1 | 65.2%
O=C(O)c1ccc2c(c1)C(=O)N(Cc1ccccc1)C2=O | 95.8%
O=C1Nc2cc(-c3cccc(O)c3)ccc2/C1=C/c1ccc[nH]1 | -0.905% (active)
O=Cc1ccc(-c2cn3ccnc3c(-c3ccc4ncn(Cc5ccccc5)c4c3)n2)cc1 | 1.99% (active)
CCc1ccc(CNc2ccc(N3CCOCC3)c(C(=O)O)c2)cc1 | 86.3%

Structure (SMILES) | growth
O=C(CCN1CCCC1)c1ccc([N+](=O)[O-])cc1 | 88.6%
CNCCOc1nc2c3cnccc3cc(-c3cc(OC)c(OC)c(OC)c3)c2c2ccncc12 | -12.4% (active)
Nc1c(S(=O)(=O)O)cc2c3c(cccc13)C(=O)OC2=O | 96%
Oc1ccc(C(c2ccc(O)cc2)c2ccc(Br)cn2)cc1 | -38.5% (active)
CCCCOc1ccc(/C=N/Nc2cc(C)nc3ccc(Br)cc23)cc1 | 82.5%
CC1(C)NCCC[C@]2(C)[C@H]3CC(=O)[C@H]4[C@@H]5C[C@](C)(CO)CC[C@]5(C)CC[C@@]4(C)[C@]3(C)CC[C@@H]12 | 87.5%
N#Cc1cc(-c2nc3ccccc3s2)c(=O)n(NS(=O)(=O)c2ccccc2)c1N | 94.5%
O=S(=O)(NCCNc1nccc(-c2c(-c3cccc(O)c3)nc3occn23)n1)c1cccc(F)c1 | 73.7%
c1ccc2c(-c3c[nH]c4ccccc34)c3c(cc2c1)[nH]c1ccccc13 | 33.8%
O=C(/C=C(/C=C/c1csc2ccccc12)OB(F)F)/C=C/c1csc2ccccc12 | 38.4%
Cc1ccc(-c2csc(NC(=O)CSc3nc(-c4ccccc4)cc(=O)[nH]3)n2)cc1 | 78.1%
CCCC/C=N/NC(=S)NCc1ccccc1 | 88.3%
COc1ccc2nc(-c3ccc(-c4noc(-c5cc(OC)c(OC)c(OC)c5)n4)cc3)[nH]c2c1 | 83.8%
Fc1ccc(-c2cn3c(nc4ccccc43)c(-c3ccccc3)n2)cc1 | 86.2%
CCNC(=O)Oc1ccc(/C(=C(\C)c2ccccc2)c2ccc(OCCN3CCCCC3)cc2)cc1 | 24.1%
CCCCOc1ccc(/C(C)=N/Nc2cc(C)nc3ccc(Br)cc23)cc1 | 85.5%
N#Cc1cccc(-c2ccc3c(c2)NC(=O)/C3=C\c2ccc[nH]2)c1 | -28.7% (active)
O=C(NNc1nc2c(F)cccc2n2cccc12)c1cnccn1 | 22.8%
CN(C)CCC(=O)c1ccc([N+](=O)[O-])cc1 | 89.4%

— PubChem BioAssay (NCI)
